Source: PubChem BioAssay (National Center for Advancing Translational Sciences (NCATS))
Tau fibril FP: inhibitors of human tau fibril formation. P10636. AID 1468. Potency, µM (series often up to 57.7 µM), actives largely listed as inhibitors. 0.39% of 280,000 active. K18 P301L tau heparin fibrillization, Alexa594 FP, 6 h; note: nearly all actives have a fitted effect of over 55% in size
Target sequence (P10636 561-689 P618L limits assumed): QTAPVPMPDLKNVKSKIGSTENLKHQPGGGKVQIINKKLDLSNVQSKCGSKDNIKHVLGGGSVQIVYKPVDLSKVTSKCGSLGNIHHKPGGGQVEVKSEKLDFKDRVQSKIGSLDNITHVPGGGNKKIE
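Steps: dispense K18 P301L tau (15 uM plus 0.24 uM Alexa 594 tracer, final) in pH 7 sodium acetate; add compound; add heparin (20 uM final); incubate 6 hr, 37 C; add ThT (30 uM final); after 1 hr ambient, read FP.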
TRb-SRC2 inh: disrupts binding of human TR beta to SRC2; P10828; TRbeta-SRC2 peptide binding, fluorescence polarization; receptor liganded with 1 µM T3; Potency, µM (series often up to 106 µM), hits mostly inhibitors; 0.065% of 280,000 active; note: nearly all actives have a fitted effect of over 50% in size
Target sequence (P10828 whole entry, looked up): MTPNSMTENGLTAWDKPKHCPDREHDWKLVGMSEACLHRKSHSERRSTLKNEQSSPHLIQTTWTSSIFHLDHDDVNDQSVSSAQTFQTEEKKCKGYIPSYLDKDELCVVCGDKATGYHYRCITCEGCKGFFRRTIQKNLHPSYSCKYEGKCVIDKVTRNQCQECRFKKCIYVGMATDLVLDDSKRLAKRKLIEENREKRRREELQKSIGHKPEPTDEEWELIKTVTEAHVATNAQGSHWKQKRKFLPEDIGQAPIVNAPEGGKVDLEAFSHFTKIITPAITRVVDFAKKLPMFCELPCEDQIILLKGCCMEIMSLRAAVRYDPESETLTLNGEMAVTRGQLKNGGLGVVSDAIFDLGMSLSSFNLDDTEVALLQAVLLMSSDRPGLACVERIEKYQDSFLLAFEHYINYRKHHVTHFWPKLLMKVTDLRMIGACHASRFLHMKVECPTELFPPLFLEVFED
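Each compound concentration gave % activity, normalized to unbound and bound Texas Red SRC2 controls, from polarization read after 5 hr ambient incubation with T3-loaded human TRb LBD.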
Tau fluor cs: counter-screen for tau fibril formation inhibitors | tau K18 P301L Alexa594 fluorescence, heparin fibrillization | Potency, µM (top dose mostly 57.7 µM) | 0.93% of 280,000 active | AID 1463; note: nearly all actives have a fitted effect of over 55% in size
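Human tau K18 P301L (15 uM unlabeled, 0.24 uM Alexa 594-labeled) in 100 mM sodium acetate pH 7 with 20 uM heparin, 6 hr at 37 C. ThT 30 uM added, 1 hr ambient; Alexa 594 FP and total fluorescence read at 555/632 nm.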
TexasRed fluor: counter-screen for TRb-SRC2 inhibitors: fluorescence interference | 0.29% of 280,000 active | Potency, µM (series often up to 106 µM) | TRb/SRC2 Texas Red total fluorescence interference; active = well fitted curve in either direction with a large enough effect; inconclusive = small, poorly fitted or top-dose-only effect
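Human TRb ligand-binding domain at 0.6 uM with 20 nM Texas Red SRC2 peptide in Tris buffer containing 1 uM T3 and 5% DMSO, incubated with compound 5 h at ambient temperature. Total fluorescence (555/632 nm) calculated as parallel + 2 × perpendicular.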
Tau fibril ThT: inhibitors of human tau fibril formation, thioflavin T binding. Potency, µM (series often up to 57.4 µM), most hits filed as inhibitors. 2.1% of 270,000 active. P10636. recombinant tau K18 P301L (four-repeat tau fragment), heparin-induced fibrillization, ThT fluorescence; note: nearly all actives have a fitted effect of over 55% in size
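In this qHTS, human K18 P301L tau is incubated with compound and heparin for 6 hr at 37 C, and Thioflavin T fluorescence then reports fibril load.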
Hits are given with their value; i = inactive; ? = inconclusive; nt = not tested or not shown; [ ] = another dose, or the depositor's remark. In the library only some 3.1% were active in any assay of this set; here they are far more common. Unless noted, calls come from the whole dose curve; as a rule, active = well fitted curve in the direction sought with a large enough effect; inconclusive = small, poorly fitted or top-dose-only effect, or another doubt; inactive = no such curve, though single readings can be large; an effect the other way counts as inactive or inconclusive.

SMILES	Tau fibril FP	TRb-SRC2 inh	Tau fluor cs	TexasRed fluor	Tau fibril ThT
CCC(=C(c1ccc(OC)cc1)c1ccc(OC)cc1)c1cn(CC(O)CN(CCO)CCO)c2ccccc12 (stereo unspecified)	i	i	13µM[quencher]	i	?
CCCNC(=O)C1CCN(c2ncnc3c2nc2n3CCCCC2)CC1	i	i	i	i	i
O=C1C2C(c3ccccc3)CC=CC2C(c2cccc([N+](=O)[O-])c2)N1Cc1ccccc1 (stereo unspecified)	nt	i	nt	i	nt
Nc1nnc(-c2ccco2)s1	i	i	i	i	i
COc1cc(/C=N/NC(=O)c2sc(N)c(C#N)c2C)cc(Br)c1O	i	i	?	?	4.5µM
[O-][n+]1onc2c1CCC(=N/O)/C2=N\Nc1ccccc1	?	i	?	?	14.1µM
O=C/C=C/c1coc2ccc3ccccc3c2c1=O	i	i	?	i	14µM
O=C(Nc1ccc(Cl)cc1)Nc1ccc(Cl)c(Cl)c1	nt	i	nt	i	nt
O=C(Cn1cc(S(=O)(=O)N2CCN(c3ccccc3F)CC2)c2ccccc2c1=O)Nc1cccc(C(F)(F)F)c1	14µM	i	i	i	i
Cn1c(=O)c2c(nc(N/N=C/c3ccc(OC(=O)c4ccco4)cc3)n2Cc2ccc(F)cc2)n(C)c1=O	i	i	7.1µM[quencher]	i	?
Clc1ccc(N=c2ssnc2Cl)nc1	i	i	i	i	i
Cc1ccc(/C=c2\sc3nc(-c4ccccc4Br)nn3c2=O)o1	?	i	i	i	28.2µM
COc1ccc(C2c3c(oc4ccccc4c3=O)C(=O)N2c2ccccn2)cc1OC (stereo unspecified)	i	i	i	i	i
O=c1[nH]c(=O)n(Cc2ccccc2)c2nc(-c3ccco3)cc(C(F)(F)F)c12	i	i	i	i	i
COc1cccc(Nc2nc(-c3sc(N)nc3C)cs2)c1	i	i	14.1µM[quencher]	i	11.2µM
COc1ccc2[nH]cc(CCNC(=O)Nc3c(C)cccc3C)c2c1	i	i	i	i	i
CCOC(=O)c1sc(N/N=C/c2cccc(C)c2)nc1C	?	i	8.91µM[quencher]	i	?
Nc1nc(N)c(N=Nc2ccc(S(N)(=O)=O)cc2)c(=O)[nH]1	i	i	i	i	20µM
COc1cc(Br)cc(C=Nc2cccc(C(F)(F)F)c2)c1O	i	i	i	i	14µM
CCOC(=O)N1CCC(N2Cc3cccc(C(=O)Nc4cccc(F)c4)c3C2=O)CC1	?	i	4µM[quencher]	i	?
C/C(=N\Nc1cccc2cccnc12)c1ccccn1	i	i	i	i	?
CC(C)c1ccc(Nc2sc(C(=O)c3ccccc3)c(N)c2S(=O)(=O)c2ccccc2)cc1	i	i	i	i	i
CN(C)C(=O)c1ccc2c(c1[N+](=O)[O-])C(=O)c1ccccc1C2=O	i	i	i	i	i
CC1CCN(S(=O)(=O)c2cn(CC(=O)Nc3cccc(C(F)(F)F)c3)c(=O)c3ccccc23)CC1	?	i	?	i	i
CCC(=O)Nc1ccc(S(=O)(=O)N2CCOCC2)cc1	i	i	i	i	i
SMILES	Tau fibril FP	TRb-SRC2 inh	Tau fluor cs	TexasRed fluor	Tau fibril ThT
COc1cc(/C=N/Nc2cccc3cccnc23)cc(OC)c1O	i	i	?	i	?
CC(C)CCNC(=O)c1ccc2c(SCC(=O)O)c3c(nc2c1)CCCC3	i	i	i	i	?
O=C(Cl)c1cccc([N+](=O)[O-])c1	nt	i	nt	i	nt
O=C(Nc1ccc(O)cc1)/C(=C\C=C\c1ccccc1)NC(=O)c1ccccc1	i	i	18µM[quencher]	i	?
C=CCN1C(=O)/C(=C2\SC(N3CCOCC3)=NC2=O)c2cc(Br)ccc21	i	i	i	i	16µM
CCCCN(CCCNC(=O)c1cc(Nc2ccc(OC)cc2OC)nc2ccccc12)Cc1ccccc1	i	i	10µM[quencher]	i	?
CCC(C)NC(=O)Cn1ncc2c([nH]c3ccc(C)cc32)c1=O (stereo unspecified)	i	i	i	i	i
COC(=O)C1=C(O)/C(=C\c2cc(C)n(-c3ccccc3F)c2C)N=C1C	i	i	i	i	?
COc1cccc(NC(=O)CSc2nc(-c3ccccc3Cl)nc3c2Cc2c(CO)cnc(C)c2O3)c1	i	i	i	i	i
COc1ccc(C(=O)c2sc3nc4c(c(C(F)(F)F)c3c2N)CN(C(C)=O)CC4)cc1OC	i	i	i	i	14µM
Nc1ccc(N2CCN(c3ncc(C(F)(F)F)cc3Cl)CC2)c(C(F)(F)F)c1	?	i	10µM[quencher]	i	20µM
Cc1ccc2c(c1)N=C(c1ccccc1)CC(C(Cl)Cl)=N2	?	i	?	i	15.8µM
O=C(NCCc1ccccc1)c1nc(-c2ccc(Cl)cc2)n2c1CCCCC2	i	i	i	?	i
CN1CCN(C(=S)c2ccc(-c3cccc(Cl)c3Cl)o2)CC1	i	i	i	i	14µM
CC1=C(C(=O)Nc2cccnc2)C(c2ccccc2)n2nc(-c3ccc(O)cc3)nc2N1 (stereo unspecified)	i	i	i	i	i
O=C(Nc1ccc(Br)cc1)c1ccc(F)c(S(=O)(=O)NC2CCCCCC2)c1	?	i	?	i	i
CC(=O)N1c2ccc(S(=O)(=O)NCc3ccccc3Cl)cc2CC1C (stereo unspecified)	i	i	i	i	i
COC(=O)c1c(-c2cccs2)csc1NC(=O)COc1ccc(C)cc1	i	i	i	?	?
CCCCc1nn2c(=O)cc(COC(=O)c3ccco3)nc2s1	i	i	i	i	?
Oc1cc2c(cc1O)C(c1ccccc1)CNCC2 (stereo unspecified)	?	i	?	i	?
Cc1cc(/C=C2\SC(=S)NC2=O)c(C)n1C1CC1	i	i	i	i	13µM
Cc1cc(Nc2ccccc2)nc(NCc2ccccc2)n1	?	i	18µM[quencher]	i	i
COc1ccc(NC(=S)N(CCc2c(C)[nH]c3ccc(C)cc23)Cc2ccco2)cc1	?	i	14.1µM[quencher]	i	?
Cc1[nH]c2ccc(Br)cc2c1CCNC(=O)c1cc2ccccc2oc1=O	?	i	?	i	?
C[C@H]1COC(=O)O1	nt	i	nt	i	nt
SMILES	Tau fibril FP	TRb-SRC2 inh	Tau fluor cs	TexasRed fluor	Tau fibril ThT
COc1ccc(-c2cnnc(N/N=C/c3ccc(O)c(O)c3)n2)cc1	?	i	?	i	2.51µM
Cc1c(CBr)[n+](=O)c2c(n1[O-])C(Br)CCC2Br (stereo unspecified)	?	i	i	i	25µM
CCOc1ccc(Nc2nc(C)c(NC(=O)c3cccc(F)c3)c(Nc3ccc(OCC)cc3)n2)cc1	i	i	7.9µM[quencher]	i	?
Cc1cc(N)ccc1N1CCCC1	13µM	40µM	?	45µM[fluorescent]	7.1µM
COc1ccc(NC2=Nc3cccc4cccc2c34)cc1OC	i	i	?	i	12.6µM
CC(=O)c1ccc(S(=O)(=O)N2CCCC2)cc1	i	i	i	i	?
CC(C)c1ccc(NC(=O)Cn2cc(S(=O)(=O)N3CCN(c4ccccc4F)CC3)c3ccccc3c2=O)cc1	?	i	i	i	i
